Source: PubChem BioAssay
EPAC2 agonist = agonists of human EPAC2 (RAPGEF4); Q8WZA2; EPAC2 activation, biochemical qHTS; response scale: 100% = 6.5 mM cAMP response; Potency, µM (top dose mostly 154 µM), for inactives: top-dose activation, hits mostly activators; 0.079% of 360,000 active; AID 720711; also: nearly all actives have a fitted effect of over 50% in size
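Guanine nucleotide exchange by EPAC2 is measured as reduced fluorescence of BODIPY-GDP once it is released from 250 nM Rap1B. Plates are read kinetically for 30 min at room temperature; results are scaled to 6.5 mM cAMP.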
EPAC2 antag = blocks human EPAC2 exchange factor. Q8WZA2. EPAC2 GEF exchange of Rap1B-BODIPY-GDP, fluorescence. Potency, µM (titrated, usually from 114 µM), for inactives: at the top dose activity, negative = inhibition, usual class: inhibitors. 0.18% of 360,000 active. AID 720708; also: % is scaled to controls: 0 for no effect and ±100 for the full control effect; nearly all actives have a fitted effect of over 45% in size
EPAC1 antagonist = EPAC1 (human) antagonism; AID 720709; O95398; Potency, µM (highest dose often 115 µM), without a hit: at the highest dose activity change, negative = inhibition, usual class: inhibitors; EPAC1 GEF assay, Rap1b-BODIPY-GDP exchange fluorescence; 0.14% of 360,000 active;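 also: plate controls were vehicle for no effect and positive control for full effect; nearly all actives have a fitted effect of over 50% in size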
ERG-DNA inh = blocks human ERG Ets domain binding to DNA | P11308 | fluorescence polarization, His-ERG Ets domain / labelled DNA | Potency, µM (top dose mostly 76.9 µM), for the others: at the top dose FP activity, negative = inhibition, usual class: inhibitors | 0.028% of 370,000 active | AID 624246; active = well fitted inhibition curve with a large enough effect in the polarisation, with a control signal flat; inconclusive = small, poorly fitted or top-dose-only effect, or effect the other way, or a change in a side signal; inactive = no such curve, though single readings can be large or run the other way; the % refers to the polarisation;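 also: polarization taken with two DNA probes labelled with fluorescein and Texas red; % of control where 0% means no effect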
Target sequence (P11308 whole entry, looked up, the tested form may be a part): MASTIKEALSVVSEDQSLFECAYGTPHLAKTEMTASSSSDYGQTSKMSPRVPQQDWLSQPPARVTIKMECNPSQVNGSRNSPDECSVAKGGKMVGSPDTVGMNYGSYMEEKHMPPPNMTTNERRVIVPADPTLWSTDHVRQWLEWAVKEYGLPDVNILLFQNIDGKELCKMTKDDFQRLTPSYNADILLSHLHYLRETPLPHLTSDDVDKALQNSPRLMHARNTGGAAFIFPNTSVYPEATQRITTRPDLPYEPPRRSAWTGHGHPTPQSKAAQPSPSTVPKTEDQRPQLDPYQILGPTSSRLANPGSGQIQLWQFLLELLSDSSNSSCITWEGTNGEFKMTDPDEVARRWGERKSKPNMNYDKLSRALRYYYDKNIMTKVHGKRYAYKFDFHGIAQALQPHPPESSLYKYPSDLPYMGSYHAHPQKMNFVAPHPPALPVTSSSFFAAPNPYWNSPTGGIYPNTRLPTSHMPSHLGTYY
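His-tagged ERG Ets domain (1 uM in the protein solution; 300mM KCl, 50mM Tris-HCl, 1mM EDTA, 1mM DTT, pH 7.5) received compound, then a probe mix of 5 nM fluorescein-DNA and 100nM Texas-615-DNA. Fluorescence polarization was read for both dyes.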
EPAC1 ag = EPAC1 (human) agonism; O95398; EPAC1 agonist qHTS, biochemical assay; response scale: 100% = response to 6.5 mM cAMP; Potency, µM (titrated, usually from 154 µM), for the others: at the top dose activation, actives largely listed as activators; 0.073% of 360,000 active; also: nearly all actives have a fitted effect of over 60% in size
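Multi-concentration qHTS readout: loss of Rap1B-bound BODIPY-GDP fluorescence driven by 100 nM EPAC1 with excess GDP (50 uM), monitored kinetically at room temperature; agonist response expressed relative to 6.5 mM cAMP.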
TDP1 block = inhibitors of human tyrosyl-DNA phosphodiesterase TDP1 | Q9NUW8 | recombinant TDP1, AlphaScreen DNA substrate cleavage | Potency, µM (titrated, usually from 130 µM), without a hit: at the highest dose activity change, negative = inhibition, usual class: inhibitors | 0.28% of 350,000 active; also: % is scaled to controls: 0 for no effect and ±100 for the full control effect; nearly all actives have a fitted effect of over 40% in size
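Here, a 5' biotin and 3' phosphotyrosine-FITC DNA oligonucleotide reports Tdp1 activity: intact substrate bridges AlphaScreen beads, while cleavage leaves a 3' phosphate and drops signal. All incubations at room temperature.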
Active calls of the source: *; u = inconclusive; x = no result shown; [ ] = remark or other dose. Compounds with a hit are over-represented: about 0.54% of the library has one in this group of screens. Unless noted, calls follow the shape of the dose curve; as a rule, active = well fitted curve in the direction sought with a large enough effect; inconclusive = small, poorly fitted or top-dose-only effect, or another doubt; inactive = no such curve, though single readings can be large; an effect the other way counts as inactive or inconclusive. Potency is read from the fitted curve at half-maximal effect.

SMILES	EPAC2 agonist	EPAC2 antag	EPAC1 antagonist	ERG-DNA inh	EPAC1 ag	TDP1 block
Cc1ccc(S(=O)(=O)Oc2cccc(/C=N/Nc3ccc(C(=O)O)cc3)c2)cc1	-1%	56µM*	2%	0%	1%	6%
Cc1ccc(S(=O)(=O)N2CCN(c3nc(-c4ccncc4)nc4ccccc34)CC2)cc1	x	x	x	x	x	-11%
COc1ccc(CN2C(=O)c3cccc4cccc2c34)cc1F	16%	u	13%	15%	11%	50µM*
Cn1c2cc(S(C)=O)sc2c2cnn(Cc3cccc(O)c3)c(=O)c21 (configuration not stated)	x	x	x	x	x	1%
CC1CCc2c(sc(NC(=O)c3ccccc3C(=O)O)c2C#N)C1 (configuration not stated)	16%	1%	8%	-4%	5%	5%
O=C(O)CCc1ccc(-c2ccc(Br)cc2)n1-c1ccc(O)cc1	-8%	50µM*	-16%	5%	-1%	x
O=C(O)CN1C(=O)/C(=C\c2cc(Br)ccc2OCc2ccc(F)cc2)SC1=S	1%	u	u	21%	7%	x
O=C(CSc1cccc2cccnc12)N/N=C/c1cccc(O)c1	5%	-8%	-17%	-2%	6%	2%
CC[n+]1c(/C=C/C=C/N(C(C)=O)c2ccccc2)sc2cc(OC)ccc21	u	46%	141%	x	100µM*	5%
O=C(Nc1ccc2nc(-c3ccco3)c(-c3ccco3)nc2c1)N1CCCC1	x	x	x	x	x	7.1µM*
Cc1ccc(N=Cc2sc(O)c3ccccc23)cc1	0%	41%	12%	4%	8%	-3%
O=C(O)c1cc(-c2ccco2)nn1-c1cccc(Cl)c1	-3%	33%	-3%	10%	7%	u
O=C(O)C/C(=C\c1cccc(NC(=O)c2ccccc2Cl)c1)c1nc2ccccc2s1	-2%	4%	0%	9%	-9%	x
Cc1ccc(N=Cc2sc(O)c3ccccc23)c(C)c1	100µM*	220%	-9%	2%	5%	3%
CC(C)(C)CNC(=O)c1cccc2c1C(=O)c1ccc(N3CCCC3)cc1S2(=O)=O	26%	18%	36%	15%	u	0%
COc1cc(OC)c2c(c1)C(=O)OC2c1cc(OC)c(OC)cc1C (configuration not stated)	x	x	x	x	x	0%
CN(C)c1ccc(C(=O)OCC(=O)Nc2ccc(S(N)(=O)=O)cc2)cc1	23%	50µM*	50µM*	8%	u	x
COc1ccccc1C1NC(c2ccc3c(c2)OCO3)=CC(c2ccccc2O)N1 (configuration not stated)	x	x	x	x	x	2%
Cc1cc(NS(=O)(=O)c2ccc(NC(=O)COc3c(C)cc(Br)cc3C)cc2)no1	-8%	18µM*	-4%	-6%	-1%	8%
Cc1ccc2nc3sc(C(=O)NCc4ccco4)c(N)c3cc2c1	-8%	-8%[57.1 µM]	105%	2%	100µM*	-8%
CCc1cccc(CC)c1N1C(=O)COCC1=O	-3%	4%	-1%	x	-10%	x
O=C(O)C(c1ccccc1)N1C(=O)/C(=C\c2ccc(O)c(O)c2)SC1=S (configuration not stated)	-2%	22µM*	32µM*	148%	-3%	x
N#Cc1nc(Nc2cc(F)cc(F)c2)nc(NC2CCCC2)n1	x	x	x	x	x	-1%
COc1cccc(C#Cc2c(C=O)n(C)c3ccccc23)c1	11%	3%	-2%	9%	4%	18µM*
OCCN(Cc1ccccc1)Cc1cccc(Cl)c1Cl	17%	-14%	-1%	x	27%	16µM*
